The values below come from PubChem BioAssay AID652067 (The Scripps Research Institute Molecular Screening Center, 2013).

The whole screen tested about 370,000 compounds, of which about 5,400 (1.5%) were called active. The sample as a whole holds a higher share of actives than the screen did. Values without a mark were called inactive.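 The calls were made as follows: active = activation above the mean of all tested compounds plus 3 SD (cut at about 5.5% in these data); inactive = the rest.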

In this test the test system is DAF-12 nuclear receptor (Haemonchus contortus). Description: H. contortus DAF-12 nuclear receptor activators, primary screen, cell-based, luminescence, HEK293, lit1-tk-luc reporter (AID 652067).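 Also: 100% = response to 3 µM Δ7-dafachronic acid high control.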 As to conditions: HEK293 hcDAF-12 lit1-tk-luc reporter, at 6.8 µM, stronger effect = higher value, 0% DMSO, 100% Δ7-dafachronic acid.
On to `COc1ccc(OC)c(-n2cc3c(=O)n(C)c(=O)n(C)c3c2)c1`, for which the activation was -1.87%.

Consider `CC1CCN(c2ccc(C(=O)O)cc2NS(=O)(=O)c2ccc(Br)s2)CC1`, for which the activation was 0.68%.

For the compound `Clc1ccc(C(Cn2ccnc2)OCc2ccsc2Cl)c(Cl)c1` (stereo not drawn), the activation is -3.27%. In the case of `Nc1[nH]c(/C=C2/CCCCC2n2[nH]c(=O)n(-c3ccccc3)c2=O)c(Cc2ccccc2)[n+]1Cc1ccccc1` (stereo not drawn) it was -2.89%; in that of `O=S1(=O)c2c(cccc2N2CCSCC2)Oc2ccccc2CN1Cc1cn(Cc2ccc(F)cc2)nn1`, -2.88%; in that of `COC(=O)C(NC(C)=O)(Nc1nc2c(s1)CCCC2)C(F)(F)F` (stereo not drawn), 1.23%. In the case of `COc1ccc(C(=O)OCCN2CCN(C3CN(Cc4cn(Cc5ccccc5F)nn4)S(=O)(=O)C3)CC2)cc1OC` (stereo not drawn) it was -3.13%; in that of `CN(C)c1ccnc2sc(C(=O)c3ccccc3)c(N)c12`, 6.4% (active). As for `CSCC[C@H](NC(=O)OC(C)(C)C)C(=O)N/N=C/c1cc2ccc(C)cc2nc1Cl`, the activation is -0.35%. Consider `O=C(NCc1cccs1)C1CCCN(S(=O)(=O)c2ccc([N+](=O)[O-])cc2)C1` (stereo not drawn), for which the activation was -2.29%. Take `Cc1ccc(NC(=O)Nc2cc(C)nn2-c2ccccc2)cc1`: the activation was -0.41%.

For `CN[C@H]1C[C@H]2c3cc(N4CCOCC4)ccc3CCN2C[C@H]1[C@H](C)O`, the activation is 0.66%. Next, `Cn1c(CNc2nc(-c3ccccc3)cs2)nnc1SCC(=O)c1ccccc1`: -0.8%; `COc1ccccc1N1CCC(N2CCN(CC(C)(C)C)C(CCO)C2)CC1` (stereo not drawn): -0.72%. With `Cc1ccc(C(=O)N(Cc2ccccn2)CC2CCCO2)cc1` (stereo not drawn), the activation was -1.39%. Regarding `Cc1cccc(NC(=O)c2cccc(C(=O)Nc3cccc(C)c3C)n2)c1C`, the activation is 0.52%. Turning to `CC(CCN1CCC(C(O)(c2ccccc2)c2ccccc2)CC1)Oc1ccc([N+](=O)[O-])cc1Cl` (stereo not drawn), the activation was 6.54% (active). For the compound `Nc1[nH]c(C(=O)c2ccc(Br)cc2)c(-c2ccc3c(c2)OCO3)c1C(=O)NCCc1c[nH]c2ccccc12`, the activation is 0.26%. `CCOC(=O)[C@]12CCCC3=C1N(CCC3)C(=O)[C@@H](CC(=O)NCc1cccs1)C2`: the activation was -2.04%.

In the case of `CCOC(=O)c1cc2ccccc2n1CC(=O)c1ccccc1`, the activation is 1.16%. As to `Oc1cccc2ccc(/C=C/c3ccc(Br)s3)nc12`, the activation is 10.2% (active). Turning to `CCC1C(=O)c2ccccc2N(C)C1=O` (stereo not drawn), the activation was 4.03%. In the case of `CCOc1ccc(C2c3[nH]c4ccccc4c3CCN2Cc2cccn2-c2ncccn2)cc1` (stereo not drawn) it was 1.92%; in that of `CCOC(=O)CNC(=O)N(C)[C@H]1C[C@H]2c3[nH]c4c(-c5ccc6c(c5)OCO6)cccc4c3CCN2C(=O)[C@H]1[C@H](C)O`, -1.87%; in that of `O=C(N/N=C\C1CC=CCC1)c1ccc(Br)o1` (stereo not drawn), 6.56% (active).

Turning to `N[C@@H](Cc1ccccc1)C(=O)N1CCC(C(=O)NCC(=O)Nc2ccc(F)cc2)CC1`, the activation is 8.85% (active). In the case of `COC(=O)[C@H](C(C)C)N1CCc2nnn(Cc3ccc(C)cc3)c2-c2ccccc2S1(=O)=O`, the activation is -1.76%. In the case of `CCCCN(C)C(=O)C1CCN(Cc2ccccn2)CC1` it was -1.01%; in that of `CCN(C(=O)[C@@H](C1CC1)[C@@H](O)c1ccc2ccccc2c1)c1ccccc1`, -0.38%. In the case of `O=C(CN1CCCCC1)NC(=O)Nc1ccccc1F` it was 7.05% (active); in that of `COC(=O)c1cc(C(=O)OC)cc(N2C(=O)CC(N3CCN(c4ccccc4)CC3)C2=O)c1` (stereo not drawn), 0.25%; in that of `O=C(C(=O)N1CCC(CNC(=O)c2cccnc2Cl)CC1)c1cccs1`, -0.06%. With `Cc1ccc(NN=Nc2nc3c([nH]2)c(=O)n(C)c(=O)n3C)cc1`, the activation is 9.25% (active). Next, `CCCCCCN1CCS(=O)(=O)N(Cc2ccc(C(F)(F)F)cc2)C(C(=O)OC)C1` (stereo not drawn): -2.04%; `Cc1cccc(C2c3[nH]c4ccccc4c3CCN2C(=O)c2cc(-c3cccn3C)n[nH]2)n1` (stereo not drawn): 1.83%.

Turning to `Fc1ccc2nc(COCc3nc4ccc(F)cc4[nH]3)[nH]c2c1`, the activation was -1.16%. In the case of `COc1ccc(C(C)(NC(C)=O)c2nc(-c3ccc(S(C)(=O)=O)cc3)cs2)cc1` (stereo not drawn) it was -1.14%.

For the compound `Cn1c(=O)c(Sc2ccc(Cl)cc2)c(O)c2ccccc21`, the activation was 2.05%.

On to `c1ccc(C2CNCc3c2ccc2ccccc32)cc1` (stereo not drawn), for which the activation is 6.29% (active). In the case of `COCCNC(=S)N(C)[C@H]1C[C@H]2c3[nH]c4ccccc4c3CCN2C[C@H]1[C@H](C)O` it was 1.74%. In the case of `O=C(CSc1nc2ccccc2n1Cc1ccccc1)NNC(=S)Nc1ccccc1`, the activation was -1.89%. For the compound `CCCc1nc2c3ccccc3ccn2c1Cc1ccccc1C(F)(F)F`, the activation was 5.09%. Consider `COc1ccc(OC)c(-n2c(=S)[nH]c3cc(C(=O)N4CCCCC4)ccc3c2=O)c1`, for which the activation is -1.94%. For the compound `CCn1c(=O)n2n(c1=O)[C@@]1(C=C3CCCC[C@H]32)N=C(NC(=O)c2ccccc2)N(Cc2ccccc2)[C@H]1Cc1ccccc1`, the activation is -1.71%. As for `COc1cccc(CNC(=O)[C@H]2CCCN2C(=O)[C@H]2CCCN2C(=O)c2ccc(F)cc2)c1`, the activation is 2.09%.

For the compound `COc1ccc(-n2c(SCC(=O)NC3CCCC3)nnc2-c2ccncc2)cc1`, the activation was -2.34%. Consider `O=C(CSC(=S)N1CCCCC1)c1c(F)cccc1F`, for which the activation was 6.39% (active). In the case of `Nc1[nH]c(C(=O)c2ccccc2)c(-c2ccc(Cl)cc2Cl)c1C(=O)c1ccccc1`, the activation is -1.47%. In the case of `S=C(Nc1ccccc1)Nc1ccc2ccccc2c1` it was 6.41% (active).

As to `Cc1ccccc1C(=O)N[C@H](C(=O)N1CCC[C@H]1C(=O)NCc1ccccc1)C(C)C`, the activation is 6.82% (active). As for `CCNC(=O)c1cccc(NC(=O)C2CC(=O)N(CCc3ccccc3)C2)c1` (stereo not drawn), the activation was -0.37%. As to `O=C(CNC(=O)c1ccccc1)OC(C(=O)Nc1cc([N+](=O)[O-])ccc1F)c1ccccc1` (stereo not drawn), the activation is -1.31%. In the case of `CCOc1ccc(C(O)Cn2c(=N)n(CCN3CCCCC3)c3ccccc32)cc1` (stereo not drawn) it was -0.25%; in that of `COc1cc(Cl)ccc1OCc1cc(C(=O)N2CC[C@@H]3CCCC[C@H]3C2)no1`, 1.66%; in that of `COc1ccc(C2CC(c3cccs3)=NN2C(=O)COC(=O)c2cc3ccccc3cc2O)cc1OC` (stereo not drawn), -1%. In the case of `O=C(NCCOc1ccccc1)c1ccccc1F` it was 6.22% (active); in that of `O=C(CN1C(=O)NC2(CCc3ccccc32)C1=O)NC1CCCCC1` (stereo not drawn), 2.74%; in that of `C=CCN1C(=O)[C@@H](CC(=O)N2CCN(C(=O)c3ccco3)CC2)[C@]2(C(=O)OC)CCCCC=C12`, 1.06%.
